Test results as given in PubChem BioAssay (NCI).
This is part of a sample that, as a whole, favours compounds with a hit. Of some 83,000 tested, about 20% had one in any assay.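 96-well plates, one dose, 48 hours. Percent growth reported; active if below 10.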 Values without a mark were called inactive. Active and inactive are the calls of the source.

How the values were obtained:
Assay in all cases: NCI-60 one-dose screen, 48 h (100 = growth as untreated, 0 = no growth, -100 = all killed)
Conditions in all cases: 10 µM unless noted
[1] = system: SK-MEL-2 melanoma
[2] = system: EKVX NSCLC
[3] = system: SN12C renal
[4] = system: UO-31 renal
[5] = system: TK-10 renal
[6] = system: ACHN renal
[7] = system: CAKI-1 renal
[8] = system: A498 renal
[9] = system: MOLT-4 leukemia
[10] = system: SR leukemia
[11] = system: RPMI-8226 leukemia
[12] = system: OVCAR-8 ovarian
[13] = system: OVCAR-5 ovarian
[14] = system: OVCAR-4 ovarian
[15] = system: SK-OV-3 ovarian
[16] = system: IGROV1 ovarian
[17] = system: OVCAR-3 ovarian
[18] = system: HS 578T breast
[19] = system: NCI/ADR-RES ovarian
[20] = system: CCRF-CEM leukemia

| Structure (SMILES) | growth [1] | growth [2] | growth [3] | growth [4] | growth [5] | growth [6] | growth [7] | growth [8] | growth [9] | growth [10] | growth [11] | growth [12] | growth [13] | growth [14] | growth [15] | growth [16] | growth [17] | growth [18] | growth [19] | growth [20] |
| --- | --- | --- | --- | --- | --- | --- | --- | --- | --- | --- | --- | --- | --- | --- | --- | --- | --- | --- | --- | --- |
| C=C1C(=O)O[C@H]2[C@H]1CC/C(COC(=O)C(=O)c1c[nH]c3ccccc13)=C\CC[C@@]1(C)O[C@@H]21 | -57.5% (active) | 48.2% | -46.7% (active) | -93.3% (active) | -32.3% (active) | -36% (active) | -33.8% (active) | -17.9% (active) | -24.6% (active) | 1.82% (active) | -29.8% (active) | -6.78% (active) | -5.59% (active) | 17.9% | 85.1% | -69.8% (active) | -82.2% (active) | 10.7% | 17.9% | – |
| CC/C=C\C[C@H](O)C/C=C1/C(=O)C=C[C@@H]1C/C=C\CCCC(=O)OC | -2.28% (active) | 35.5% | -7.19% (active) | -75.1% (active) | -1.5% (active) | -57.5% (active) | -15.6% (active) | 103% | -6.76% (active) | -4.28% (active) | -11.5% (active) | -6.94% (active) | 27.1% | 36.8% | 35.9% | 0.514% (active) | -6.12% (active) | 41.1% | 20.6% | – |
| COc1cccc(Nc2nccc(Nc3ccc4[nH]ncc4c3)n2)c1 | -37% (active) | 34% | 20.2% | -62.1% (active) | -77.7% (active) | -3.17% (active) | -30.8% (active) | 12.7% | -32.4% (active) | -11.5% (active) | -39.6% (active) | -80.5% (active) | 32.9% | -59.6% (active) | 15.3% | -24.2% (active) | -61.5% (active) | 23.9% | -11.4% (active) | – |
| COc1ccc2occ(C3=C(c4c[nH]c5ccccc45)C(=O)N(O)C3=O)c2c1 | 102% | 93.1% | 95.9% | 61.9% | 126% | 95.3% | 83.6% | 118% | 102% | 57.2% | 66.7% | 90.5% | 104% | 112% | 88.7% | 91.3% | 98.9% | 95.7% | 99.1% | – |
| C=C(C)[C@@H]1CC[C@]2(C(=O)NC3CCCCC3)CC[C@]3(C)[C@H](CC[C@@H]4[C@@]5(C)CCC(=O)C(C)(C)[C@@H]5CC[C@]43C)[C@@H]12 | 95% | 93.9% | 86% | 76.1% | 95.2% | 99.8% | 76.6% | 83.3% | 88% | 115% | 83.1% | 94.6% | 96.5% | 82.1% | 97.1% | 101% | 96.7% | 89.5% | 104% | – |
| C[n+]1cc2c3c(ccc2c2ccc4cc5c(cc4c21)OCO5)OCO3 | -77.4% (active) | -74% (active) | -53.4% (active) | -94.6% (active) | -95.4% (active) | -92.2% (active) | -29.9% (active) | -64.1% (active) | – | – | – | -79.5% (active) | -65.5% (active) | – | -99.5% (active) | -83.2% (active) | -93.5% (active) | -2.95% (active) | -36.4% (active) | 11.8% |
| NC(=N\N=C/c1ccccc1[N+](=O)[O-])/C(N)=N\N=C/c1ccccc1[N+](=O)[O-] | 98.4% | 98.5% | 108% | 116% | 99.6% | 109% | 95.2% | 85.9% | 113% | 107% | 88.2% | 109% | 109% | 111% | 102% | 136% | 116% | 100% | 114% | – |
| C=C1C(=O)O[C@H]2[C@H]1CC/C(COC(=O)C(=O)c1c[nH]c3ccc(OC)cc13)=C\CC[C@@]1(C)O[C@@H]21 | -60.9% (active) | -4.43% (active) | -48.5% (active) | -96.3% (active) | -56.7% (active) | -67.1% (active) | -56.9% (active) | -98.7% (active) | -28.2% (active) | -2.97% (active) | -35.6% (active) | -24.6% (active) | -30.6% (active) | -12% (active) | 15.8% | -73% (active) | -74.6% (active) | 2.01% (active) | 7.22% (active) | – |
